Reference: the supplement of paper PMC10849652
Targets with a hit are over-represented here; the source holds about 8,800 in all. About 0.5% of all pairs of compound and target were hits. Values without a mark were called inactive.

How the values were obtained:
Assay in all cases: log2 fold change, soluble protein after heating vs DMSO (PISA); higher = thermal stabilisation; K562 lysate, 10 uM; active = over 0.2 and 3.5 SD of the protein, either way, in both replicates (recomputed)
[1] = compound: C#Cc1cccc(Nc2ncnc3cc(OCCOC)c(OCCOC)cc23)c1 [erlotinib]
Procedure, shortened: (§1)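 Thermal stability, expressed as log-two fold change relative to solvent controls, is given from duplicates. Crude K562 extract in PBS pH 7.4 with 1 mM MgCl2, at 1 mg/mL protein, was treated with 10 μM compound for 30 min and heated in aliquots for 3 min across 48°C-58°C. After pooling, adjustment to 0.5% NP-40 at 4°C and centrifugation at 21,000xg for 90 min, supernatant protein was measured by TMTpro 16plex LC-MS/MS with channel sums equalised.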

[2] = compound: C/C(=N\NC(=O)C1=CC(=CC=C1)S(=O)(=O)N2CCOCC2)/C3=C(C=CC(=C3)Cl)O
Procedure, shortened: as §1

[3] = compound: C1=CC(=CC=C1C2=NC3=C(N2)C=C(C=C3)C(=O)N)OC4=CC=C(C=C4)Cl
Procedure, shortened: as §1

[4] = compound: C1=CC2=C(C=CC(=C2)/C=C\3/C(=O)NC(=NCC4=CC=CS4)S3)N=C1
Procedure, shortened: as §1

[5] = compound: C1=CC2=NC=CN=C2C=C1/C=C/3\C(=O)NC(=O)S3
Procedure, shortened: as §1

[6] = compound: C1=CC=C(C=C1)C2=NC(=C(N2)C3=CC=NC=C3)C4=CC(=C(C=C4)Cl)O
Procedure, shortened: as §1

[7] = compound: C1=CC=C2C(=C1)C3=NNC4=CC=CC(=C43)C2=O
Procedure, shortened: as §1

[8] = compound: C1CCN(C1)C(=O)NC2=CC=CC(=C2)NC3=NC=C(C(=N3)NCCC4=CN=CN4)Br
Procedure, shortened: as §1

[9] = compound: C1CN(CCC1(CC2=CC=C(C=C2)Cl)N)C3=NC=NC4=C3C=CN4
Procedure, shortened: as §1

[10] = compound: C1COCCN1CCN2C3=CC=CC=C3N=C2NC(=O)C4=CC(=CC=C4)[N+](=O)[O-] [IRAK-1-4 Inhibitor I]
Procedure, shortened: as §1

[11] = compound: C=CC(=O)N1CCC[C@@H](n2nc(-c3ccc(Oc4ccccc4)cc3)c3c(N)ncnc32)C1 [ibrutinib]
Procedure, shortened: as §1

[12] = compound: CC(=O)c1cnc2ccc(-c3cc(Cl)c(O)c(Cl)c3)nc2c1N[C@H]1CC[C@H](CN(C)C)CC1
Procedure, shortened: as §1

[13] = compound: CC(C)(C)Cn1c(N)nc2ccc(-c3[nH]c(C(C)(C)C)nc3-c3ccc(F)cc3)nc21 [ralimetinib]
Procedure, shortened: as §1

[14] = compound: CC(C)(O)CC(=O)NCCn1ccc2ncnc(Nc3ccc(Oc4cccc(C(F)(F)F)c4)c(Cl)c3)c21
Procedure, shortened: as §1

[15] = compound: CC(C)C1=C2N=C(C=C(N2N=C1)NCC3=CC=CC=C3)NCCCCCCN
Procedure, shortened: as §1

[16] = compound: CC1=C(C(CC(=O)N1)C2=CC=C(C=C2)C(F)(F)F)C(=O)NC3=C(C=C4C(=C3)C=NN4)F
Procedure, shortened: as §1

[17] = compound: CC1=C(C2=C(C=C1)C(=O)C3=CC=CC=C3N2CCCN)C
Procedure, shortened: as §1

[18] = compound: CC1=C(C=C(C=C1)NC(=O)C2=CC(=CC=C2)C(C)(C)C#N)NC3=CC4=C(C=C3)N=CN(C4=O)C
Procedure, shortened: as §1

[19] = compound: CC1=C(C=C(C=C1)NC(=O)C2=CC(=CC=C2)N(C)C)NC(=O)C3=CC=C(C=C3)O
Procedure, shortened: as §1

[20] = compound: CC1=CC=C(C=C1)SC2=C3C=C(SC3=CN=C2)C(=O)N
Procedure, shortened: as §1

UniProt Q0IIM8, sequence (Q0IIM8 whole entry, looked up): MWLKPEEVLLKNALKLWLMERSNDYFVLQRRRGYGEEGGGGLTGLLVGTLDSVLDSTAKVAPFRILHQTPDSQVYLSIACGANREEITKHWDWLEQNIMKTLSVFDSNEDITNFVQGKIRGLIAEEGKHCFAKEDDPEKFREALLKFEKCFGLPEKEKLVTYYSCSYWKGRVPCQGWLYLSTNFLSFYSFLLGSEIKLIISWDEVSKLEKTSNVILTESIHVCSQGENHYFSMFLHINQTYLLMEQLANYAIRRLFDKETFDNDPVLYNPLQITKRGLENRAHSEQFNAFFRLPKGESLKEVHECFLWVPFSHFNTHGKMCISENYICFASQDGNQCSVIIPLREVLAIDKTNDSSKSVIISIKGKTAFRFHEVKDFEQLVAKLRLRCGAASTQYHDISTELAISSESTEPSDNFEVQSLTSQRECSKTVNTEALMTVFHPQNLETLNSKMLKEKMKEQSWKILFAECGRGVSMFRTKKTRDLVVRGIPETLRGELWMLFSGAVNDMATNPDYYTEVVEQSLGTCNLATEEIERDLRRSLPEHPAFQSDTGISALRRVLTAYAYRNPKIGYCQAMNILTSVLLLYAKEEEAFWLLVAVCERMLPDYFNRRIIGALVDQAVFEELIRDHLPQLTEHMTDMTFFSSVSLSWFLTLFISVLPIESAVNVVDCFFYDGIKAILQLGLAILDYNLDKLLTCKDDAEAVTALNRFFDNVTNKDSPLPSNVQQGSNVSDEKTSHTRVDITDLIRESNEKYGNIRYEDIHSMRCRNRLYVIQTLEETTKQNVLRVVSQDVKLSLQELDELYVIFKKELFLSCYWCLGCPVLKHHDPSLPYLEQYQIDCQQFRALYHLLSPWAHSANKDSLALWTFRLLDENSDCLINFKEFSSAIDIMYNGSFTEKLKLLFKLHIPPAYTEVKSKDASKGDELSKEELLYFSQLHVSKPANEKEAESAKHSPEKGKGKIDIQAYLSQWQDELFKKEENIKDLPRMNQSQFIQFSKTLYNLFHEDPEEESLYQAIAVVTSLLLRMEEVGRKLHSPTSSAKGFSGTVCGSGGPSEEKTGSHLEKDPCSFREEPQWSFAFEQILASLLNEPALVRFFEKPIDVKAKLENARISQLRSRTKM
UniProt Q8NBN3, sequence (Q8NBN3 whole entry, looked up): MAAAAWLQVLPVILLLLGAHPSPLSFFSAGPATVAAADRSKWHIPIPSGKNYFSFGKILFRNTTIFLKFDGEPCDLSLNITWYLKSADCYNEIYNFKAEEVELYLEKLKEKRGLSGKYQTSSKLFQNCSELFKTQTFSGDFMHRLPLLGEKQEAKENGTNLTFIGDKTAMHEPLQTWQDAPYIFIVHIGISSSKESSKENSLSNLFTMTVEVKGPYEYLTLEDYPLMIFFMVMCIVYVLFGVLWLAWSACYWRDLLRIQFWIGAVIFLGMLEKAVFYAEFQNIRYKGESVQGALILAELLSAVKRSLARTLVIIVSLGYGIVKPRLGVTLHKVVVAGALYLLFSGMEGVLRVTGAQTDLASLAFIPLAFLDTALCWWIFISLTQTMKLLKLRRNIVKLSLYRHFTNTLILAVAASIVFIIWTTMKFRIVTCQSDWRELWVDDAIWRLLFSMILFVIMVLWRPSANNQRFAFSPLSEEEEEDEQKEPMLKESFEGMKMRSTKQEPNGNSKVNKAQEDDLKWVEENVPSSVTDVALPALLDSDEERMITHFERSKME
UniProt Q96S44, sequence (Q96S44 whole entry, looked up): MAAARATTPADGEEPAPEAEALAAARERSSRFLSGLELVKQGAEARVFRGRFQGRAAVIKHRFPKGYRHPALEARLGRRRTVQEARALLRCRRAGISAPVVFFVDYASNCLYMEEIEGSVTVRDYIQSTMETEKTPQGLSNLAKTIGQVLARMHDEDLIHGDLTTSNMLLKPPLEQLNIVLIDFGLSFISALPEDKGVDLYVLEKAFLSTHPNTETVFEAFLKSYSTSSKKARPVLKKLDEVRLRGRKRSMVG
UniProt Q6PJ69, sequence (Q6PJ69 whole entry, looked up): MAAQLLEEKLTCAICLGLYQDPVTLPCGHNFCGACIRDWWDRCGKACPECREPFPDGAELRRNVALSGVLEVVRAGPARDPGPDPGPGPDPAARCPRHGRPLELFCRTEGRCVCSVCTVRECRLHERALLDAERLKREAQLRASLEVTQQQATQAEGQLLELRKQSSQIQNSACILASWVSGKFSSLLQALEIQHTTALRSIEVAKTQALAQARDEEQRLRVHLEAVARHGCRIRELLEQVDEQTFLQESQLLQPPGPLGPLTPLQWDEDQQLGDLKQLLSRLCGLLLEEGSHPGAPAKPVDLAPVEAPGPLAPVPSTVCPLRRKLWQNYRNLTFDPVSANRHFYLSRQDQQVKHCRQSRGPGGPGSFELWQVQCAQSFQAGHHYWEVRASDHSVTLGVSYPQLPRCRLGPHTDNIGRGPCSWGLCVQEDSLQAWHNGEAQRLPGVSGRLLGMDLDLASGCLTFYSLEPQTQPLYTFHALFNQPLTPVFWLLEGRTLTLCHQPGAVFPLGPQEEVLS
UniProt Q6IPR3, sequence (Q6IPR3 whole entry, looked up): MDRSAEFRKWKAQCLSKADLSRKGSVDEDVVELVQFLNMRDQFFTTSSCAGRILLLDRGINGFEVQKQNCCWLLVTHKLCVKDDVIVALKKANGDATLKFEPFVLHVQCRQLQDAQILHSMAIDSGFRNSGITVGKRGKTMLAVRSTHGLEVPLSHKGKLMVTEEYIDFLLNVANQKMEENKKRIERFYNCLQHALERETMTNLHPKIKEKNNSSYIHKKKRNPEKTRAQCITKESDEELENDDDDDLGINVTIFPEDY
UniProt P22314, sequence (P22314 whole entry, looked up): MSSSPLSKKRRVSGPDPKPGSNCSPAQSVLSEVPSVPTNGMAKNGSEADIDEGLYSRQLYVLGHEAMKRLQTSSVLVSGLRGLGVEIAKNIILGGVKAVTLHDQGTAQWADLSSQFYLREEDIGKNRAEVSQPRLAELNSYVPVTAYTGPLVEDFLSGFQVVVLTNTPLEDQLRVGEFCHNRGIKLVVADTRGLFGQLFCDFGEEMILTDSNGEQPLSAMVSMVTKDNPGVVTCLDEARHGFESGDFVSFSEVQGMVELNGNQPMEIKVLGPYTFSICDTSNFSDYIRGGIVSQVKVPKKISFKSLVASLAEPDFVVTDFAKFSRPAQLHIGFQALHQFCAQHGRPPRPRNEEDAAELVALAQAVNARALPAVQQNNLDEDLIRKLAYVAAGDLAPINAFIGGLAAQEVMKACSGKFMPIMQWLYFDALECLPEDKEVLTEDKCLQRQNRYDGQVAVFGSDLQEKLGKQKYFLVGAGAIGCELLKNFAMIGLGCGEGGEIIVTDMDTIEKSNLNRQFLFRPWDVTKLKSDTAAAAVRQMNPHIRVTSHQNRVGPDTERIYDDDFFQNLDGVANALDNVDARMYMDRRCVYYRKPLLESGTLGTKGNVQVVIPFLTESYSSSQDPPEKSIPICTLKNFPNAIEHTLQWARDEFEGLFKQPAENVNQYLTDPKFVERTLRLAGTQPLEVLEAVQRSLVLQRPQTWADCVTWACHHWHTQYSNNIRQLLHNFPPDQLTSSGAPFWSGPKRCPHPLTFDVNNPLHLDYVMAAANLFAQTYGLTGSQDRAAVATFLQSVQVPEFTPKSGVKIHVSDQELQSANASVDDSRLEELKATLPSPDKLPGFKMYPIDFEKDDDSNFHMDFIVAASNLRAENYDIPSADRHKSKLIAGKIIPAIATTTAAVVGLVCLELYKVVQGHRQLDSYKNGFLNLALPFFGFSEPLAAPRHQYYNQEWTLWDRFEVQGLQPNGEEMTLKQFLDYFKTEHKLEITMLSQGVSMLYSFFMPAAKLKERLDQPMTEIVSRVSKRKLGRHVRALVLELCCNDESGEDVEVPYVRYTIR
UniProt Q5BJF2, sequence (Q5BJF2 whole entry, looked up): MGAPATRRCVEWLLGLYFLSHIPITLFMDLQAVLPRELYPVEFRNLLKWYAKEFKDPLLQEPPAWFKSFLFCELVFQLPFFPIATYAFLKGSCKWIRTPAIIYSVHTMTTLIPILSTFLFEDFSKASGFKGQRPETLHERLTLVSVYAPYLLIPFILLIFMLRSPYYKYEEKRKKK
UniProt P42166, sequence (P42166 whole entry, looked up): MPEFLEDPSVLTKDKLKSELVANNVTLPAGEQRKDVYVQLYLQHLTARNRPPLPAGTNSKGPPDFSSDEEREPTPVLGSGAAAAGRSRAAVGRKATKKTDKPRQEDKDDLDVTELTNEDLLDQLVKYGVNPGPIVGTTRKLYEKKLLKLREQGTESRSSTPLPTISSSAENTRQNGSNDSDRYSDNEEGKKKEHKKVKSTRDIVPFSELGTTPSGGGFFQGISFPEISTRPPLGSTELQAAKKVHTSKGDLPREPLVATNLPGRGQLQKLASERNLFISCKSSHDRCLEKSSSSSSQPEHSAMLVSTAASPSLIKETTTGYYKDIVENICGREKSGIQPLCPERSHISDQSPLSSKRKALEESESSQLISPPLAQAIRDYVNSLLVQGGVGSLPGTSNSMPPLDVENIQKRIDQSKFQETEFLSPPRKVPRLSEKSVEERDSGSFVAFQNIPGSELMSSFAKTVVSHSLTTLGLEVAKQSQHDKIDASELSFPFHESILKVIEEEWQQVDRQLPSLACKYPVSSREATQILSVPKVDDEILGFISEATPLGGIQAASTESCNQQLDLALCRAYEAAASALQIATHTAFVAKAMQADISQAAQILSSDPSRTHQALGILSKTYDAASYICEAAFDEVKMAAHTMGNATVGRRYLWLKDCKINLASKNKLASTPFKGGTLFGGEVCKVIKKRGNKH
UniProt Q9NX07, sequence (Q9NX07 whole entry, looked up): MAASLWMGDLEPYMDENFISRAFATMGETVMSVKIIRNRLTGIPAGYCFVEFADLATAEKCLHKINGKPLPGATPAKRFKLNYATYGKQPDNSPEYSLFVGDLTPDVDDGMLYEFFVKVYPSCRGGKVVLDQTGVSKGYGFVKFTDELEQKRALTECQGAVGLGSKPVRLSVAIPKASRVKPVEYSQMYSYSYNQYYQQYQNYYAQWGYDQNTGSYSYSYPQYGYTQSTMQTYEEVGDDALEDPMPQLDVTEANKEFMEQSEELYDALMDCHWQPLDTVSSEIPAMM

Target	log2 fold change [1]	log2 fold change [2]	log2 fold change [3]	log2 fold change [4]	log2 fold change [5]	log2 fold change [6]	log2 fold change [7]	log2 fold change [8]	log2 fold change [9]	log2 fold change [10]	log2 fold change [11]	log2 fold change [12]	log2 fold change [13]	log2 fold change [14]	log2 fold change [15]	log2 fold change [16]	log2 fold change [17]	log2 fold change [18]	log2 fold change [19]	log2 fold change [20]
TRAF2 isoform 2 (UniProt Q12933)	0.026	-0.002	0.008	0.013	-0.016	-0.01	-0.015	-0.008	0.029	0.033	-0.026	-0.002	0.022	-0.022	-0.051	-0.004	-0.028	0.029	-0.009	-0.006
TMEM97 (UniProt Q5BJF2)	0.01	0.043	0.036	0.007	0.019	0	0.002	-0.033	0.018	0.091	0.01	0.012	0.004	-0.056	-0.034	-0.025	-0.032	0.003	0.042	-0.017
TTC12 isoform 2 (UniProt Q9H892)	0.066	-0.051	0.055	0.007	-0.081	-0.037	-0.019	-0.006	0.034	0.231	-0.002	-0.073	0.053	0.128	-0.032	-0.049	-0.042	0.037	-0.14	-0.003
TMEM87A (UniProt Q8NBN3)	-0.015	-0.021	0.01	0.037	-0.02	-0.02	-0.027	0.031	-0.004	-0.028	-0.002	0.019	-0.031	-0.035	-0.075	-0.017	-0.02	0.016	0.004	-0.02
UBE2L6 (UniProt O14933)	0.062	-0.03	0.007	-0.003	-0.065	-0.001	0.023	-0.014	0.144	0.047	0.152	0.012	-0.002	-0.041	-0.009	-0.033	-0.014	-0.019	-0.007	0.002
TLK2 isoform 2 (UniProt Q86UE8)	-0.071	-0.076	0.054	-0.006	0.014	0.001	0.171	-0.012	0.021	-0.058	-0.021	0.104	0.035	-0.018	0.007	-0.009	0.051	0	0.025	-0.055
TRIM65 (UniProt Q6PJ69)	0.047	-0.072	-0.008	0.021	-0.005	-0.044	-0.054	0.026	0.007	-0.025	0.053	0.073	0.046	-0.035	0.005	0.047	0.006	0.006	0.003	-0.063
TMPO (UniProt P42166)	0.026	-0.038	0.012	-0.097	-0.03	-0.024	-0.026	-0.004	0.005	0.008	-0.025	-0.018	-0.087	-0.004	0.018	0.011	0	0.024	0.047	-0.026
TYW3 (UniProt Q6IPR3)	-0.002	0.003	0.063	-0.032	-0.008	0.002	-0.07	-0.054	0.014	0.018	-0.052	-0.054	-0.016	-0.081	0.043	-0.015	-0.021	0.025	0.01	-0.004
TBK1 (UniProt Q9UHD2)	-0.005	-0.066	-0.03	0.006	-0.067	0.023	0.238	0.214	-0.047	0.082	-0.02	0.159	-0.007	-0.035	0.047	0.015	-0.016	-0.034	0.032	-0.013
TRNAU1AP (UniProt Q9NX07)	0.019	0.083	-0.037	0.114	0.038	-0.028	-0.31	-0.071	0.015	-0.005	-0.013	-0.212	0.07	-0.045	0.039	-0.008	0.02	-0.035	0.034	0.021
TP53RK (UniProt Q96S44)	-0.005	0.025	0.038	-0.24 (active)	-0.37 (active)	-0.03	0.042	0.014	-0.022	-0.008	0.02	-0.059	0.019	-0.008	0.007	-0.013	-0.004	0	-0.02	-0.071
UBA1 (UniProt P22314)	0.034	0.017	-0.022	0.003	0.004	0.002	-0.044	0	0.02	-0.013	-0.002	0.003	0.053	0	0.027	-0.018	0.006	0	0.015	0.02
TBC1D8B (UniProt Q0IIM8)	-0.023	-0.376	0.036	-0.041	0	0.01	0.01	0.017	0.063	0.001	0.044	-0.039	-0.049	-0.017	0.031	-0.072	0.006	0.016	-0.056	-0.051
THADA (UniProt Q6YHU6)	0.059	-0.003	0	0.004	-0.011	-0.004	-0.017	-0.024	0.017	-0.017	0.011	0.006	-0.009	-0.029	-0.016	-0.01	0.012	0.028	0.03	0.013
